From paper PMC7862700, “An all-to-all approach to the identification of sequence-specific readers for epigenetic DNA modifications on cytosine” come the findings set out here.

Common to all, as to experiment: DAPPL (digital affinity profiling via proximity ligation, sequencing); 10 mM Tris-HCl pH 7.5, 50 mM NaCl, 1 mM DTT, 4% glycerol, room temperature, 30 min; GST-TFs on glutathione beads, 16-mer random dsDNA library, 0.1% formaldehyde crosslink after washing; high values mean tight binding
The target of one assay is T1, FEV (Homo sapiens, UniProt Q99581 1-238).
T1 sequence: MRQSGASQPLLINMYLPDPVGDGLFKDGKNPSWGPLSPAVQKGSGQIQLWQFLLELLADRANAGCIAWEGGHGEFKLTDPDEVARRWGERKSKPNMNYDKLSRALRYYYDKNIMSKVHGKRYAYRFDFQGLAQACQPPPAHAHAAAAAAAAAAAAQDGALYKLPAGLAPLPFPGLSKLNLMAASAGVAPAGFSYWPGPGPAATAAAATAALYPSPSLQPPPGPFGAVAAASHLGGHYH
Particulars: protein: recombinant; tags: N-terminal GST; dsDNA, one strand shown. In outline:
(§1)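 Pools of DNA-barcoded human transcription factors, expressed in yeast as GST fusions on glutathione beads and combined with a tag-only sample, were incubated with 200 nmole of a 16-mer random double-stranded DNA library. Incubation took 30 min at room temperature in Tris/NaCl/DTT/glycerol buffer and was followed by washing, 0.1% formaldehyde crosslinking, proximity ligation (BsaI/T4 ligase, 1 h, 37 °C), PCR amplification and sequencing on an Illumina NextSeq500. Binding signal is the ratio of a hexamer's read frequency for a factor to its frequency for the tag-only sample.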

For the next assay, the target named is ETV5 (Homo sapiens, UniProt P41161 1-510). Particulars: protein: recombinant; tags: N-terminal GST; dsDNA, one strand shown. In outline:
as §1

A further assay concerns the target HSF1 (Homo sapiens, UniProt Q00613 1-529). Particulars: protein: recombinant; tags: N-terminal GST; chain copies: 3; dsDNA, one strand shown. In outline:
as §1

For another assay, the target named is T2, SPIC (Homo sapiens, UniProt Q8N5J4 1-248).
T2 sequence: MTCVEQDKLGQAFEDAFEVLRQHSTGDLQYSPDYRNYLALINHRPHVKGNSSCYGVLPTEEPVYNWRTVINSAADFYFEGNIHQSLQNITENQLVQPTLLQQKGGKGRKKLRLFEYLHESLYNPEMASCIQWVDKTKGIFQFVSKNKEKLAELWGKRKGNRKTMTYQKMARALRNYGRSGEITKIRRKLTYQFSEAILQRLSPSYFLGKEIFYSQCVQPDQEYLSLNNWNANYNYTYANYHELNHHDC
As to conditions: protein: recombinant; tags: N-terminal GST; dsDNA, one strand shown. In outline: as §1

In another assay the target is ELF4 (Homo sapiens, UniProt Q99607 1-663). Particulars: protein: recombinant; tags: N-terminal GST; dsDNA, one strand shown. The essentials:
as §1

A further assay addresses T3, ELK4 (Homo sapiens, UniProt P28324-2 1-405).
T3 sequence: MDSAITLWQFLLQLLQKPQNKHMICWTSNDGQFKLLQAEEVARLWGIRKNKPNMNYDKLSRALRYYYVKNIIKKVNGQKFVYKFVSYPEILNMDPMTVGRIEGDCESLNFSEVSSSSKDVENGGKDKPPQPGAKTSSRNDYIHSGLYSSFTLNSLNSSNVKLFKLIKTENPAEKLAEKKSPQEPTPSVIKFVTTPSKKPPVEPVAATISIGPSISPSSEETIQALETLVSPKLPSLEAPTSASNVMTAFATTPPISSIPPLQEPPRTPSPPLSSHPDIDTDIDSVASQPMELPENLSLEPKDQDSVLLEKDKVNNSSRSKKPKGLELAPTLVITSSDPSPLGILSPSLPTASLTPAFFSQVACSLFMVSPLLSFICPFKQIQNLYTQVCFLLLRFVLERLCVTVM
As to conditions: protein: recombinant; tags: N-terminal GST; dsDNA, one strand shown. The essentials:
as §1

A further assay addresses T4, ETV2 (Homo sapiens, UniProt O00321 1-342).
T4 sequence: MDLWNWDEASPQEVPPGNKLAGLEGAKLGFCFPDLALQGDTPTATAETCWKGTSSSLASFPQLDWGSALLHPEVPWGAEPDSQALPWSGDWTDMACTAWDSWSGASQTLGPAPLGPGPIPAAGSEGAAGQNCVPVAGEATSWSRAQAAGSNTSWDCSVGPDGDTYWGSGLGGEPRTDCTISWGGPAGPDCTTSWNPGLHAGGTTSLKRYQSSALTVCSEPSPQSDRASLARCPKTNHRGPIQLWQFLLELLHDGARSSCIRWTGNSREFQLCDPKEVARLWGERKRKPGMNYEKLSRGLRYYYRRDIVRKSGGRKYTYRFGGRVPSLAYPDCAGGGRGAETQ
As to conditions: protein: recombinant; tags: N-terminal GST; dsDNA, one strand shown. The essentials:
as §1

Another assay concerns the target T5, ELF3 (Homo sapiens, UniProt P78545 1-371).
T5 sequence: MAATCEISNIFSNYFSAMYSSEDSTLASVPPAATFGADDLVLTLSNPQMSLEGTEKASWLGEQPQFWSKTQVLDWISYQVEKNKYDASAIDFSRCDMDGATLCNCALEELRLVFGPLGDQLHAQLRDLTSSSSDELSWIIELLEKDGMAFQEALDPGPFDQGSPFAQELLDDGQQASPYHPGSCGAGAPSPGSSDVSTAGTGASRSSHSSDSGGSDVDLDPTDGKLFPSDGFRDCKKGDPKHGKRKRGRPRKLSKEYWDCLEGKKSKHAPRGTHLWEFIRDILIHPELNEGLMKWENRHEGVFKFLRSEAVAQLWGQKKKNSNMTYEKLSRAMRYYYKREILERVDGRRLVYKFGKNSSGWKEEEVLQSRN
As to conditions: protein: recombinant; tags: N-terminal GST; dsDNA, one strand shown. In outline: as §1

The target of the next assay is CRX (Homo sapiens, UniProt O43186 1-299). As to conditions: protein: recombinant; tags: N-terminal GST; dsDNA, one strand shown. In outline:
as §1

The target in another assay is ETV1 (Homo sapiens, UniProt P50549 1-477). As to conditions: protein: recombinant; tags: N-terminal GST; dsDNA, one strand shown. The essentials:
as §1

Another assay deals with T6, ERF (Homo sapiens, UniProt P50548 1-548).
T6 sequence: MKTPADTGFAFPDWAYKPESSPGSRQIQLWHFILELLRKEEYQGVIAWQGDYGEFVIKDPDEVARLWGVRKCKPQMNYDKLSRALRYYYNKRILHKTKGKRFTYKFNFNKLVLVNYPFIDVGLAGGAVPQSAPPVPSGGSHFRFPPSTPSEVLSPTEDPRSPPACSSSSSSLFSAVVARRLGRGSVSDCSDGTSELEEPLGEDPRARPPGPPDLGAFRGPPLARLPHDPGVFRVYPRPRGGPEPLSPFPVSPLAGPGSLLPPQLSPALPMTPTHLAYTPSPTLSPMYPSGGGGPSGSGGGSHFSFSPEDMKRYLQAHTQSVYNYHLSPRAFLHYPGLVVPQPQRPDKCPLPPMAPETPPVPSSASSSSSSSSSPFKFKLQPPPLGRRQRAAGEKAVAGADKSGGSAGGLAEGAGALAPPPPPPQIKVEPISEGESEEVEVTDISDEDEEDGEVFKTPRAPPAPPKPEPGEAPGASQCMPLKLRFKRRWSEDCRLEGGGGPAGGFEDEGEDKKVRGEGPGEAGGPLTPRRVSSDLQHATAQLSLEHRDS
Particulars: protein: recombinant; tags: N-terminal GST; dsDNA, one strand shown. The essentials: as §1

The next assay has as its target T7, ETV3L (Homo sapiens, UniProt Q6ZN32 1-361).
T7 sequence: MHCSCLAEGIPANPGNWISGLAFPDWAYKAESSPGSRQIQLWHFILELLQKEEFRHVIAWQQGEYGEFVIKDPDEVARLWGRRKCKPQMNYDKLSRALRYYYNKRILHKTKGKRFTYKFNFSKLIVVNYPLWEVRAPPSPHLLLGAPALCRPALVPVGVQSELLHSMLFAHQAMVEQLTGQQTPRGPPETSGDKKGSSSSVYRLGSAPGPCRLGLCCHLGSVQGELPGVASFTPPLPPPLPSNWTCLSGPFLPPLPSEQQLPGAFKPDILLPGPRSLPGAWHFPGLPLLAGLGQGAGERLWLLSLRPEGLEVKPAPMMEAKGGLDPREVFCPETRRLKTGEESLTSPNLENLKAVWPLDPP
Particulars: protein: recombinant; tags: N-terminal GST; dsDNA, one strand shown. The essentials:
as §1

Another assay concerns the target T8, ETS2 (Homo sapiens, UniProt P15036 1-469).
T8 sequence: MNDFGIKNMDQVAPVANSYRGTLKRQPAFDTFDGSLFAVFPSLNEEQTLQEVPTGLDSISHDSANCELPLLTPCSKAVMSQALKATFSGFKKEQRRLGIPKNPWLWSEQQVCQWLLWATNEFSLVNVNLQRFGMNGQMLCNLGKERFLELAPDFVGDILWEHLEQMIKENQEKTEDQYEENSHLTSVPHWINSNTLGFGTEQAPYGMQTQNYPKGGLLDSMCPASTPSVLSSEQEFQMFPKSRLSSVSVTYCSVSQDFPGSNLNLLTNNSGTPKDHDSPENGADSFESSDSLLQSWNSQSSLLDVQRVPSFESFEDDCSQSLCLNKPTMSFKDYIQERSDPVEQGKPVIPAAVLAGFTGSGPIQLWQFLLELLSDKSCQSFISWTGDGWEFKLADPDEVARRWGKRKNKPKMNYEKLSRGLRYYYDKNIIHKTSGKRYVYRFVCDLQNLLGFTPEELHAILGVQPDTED
Particulars: protein: recombinant; tags: N-terminal GST; dsDNA, one strand shown. The essentials:
as §1

The next assay concerns the target T9, SPDEF (Homo sapiens, UniProt O95238 1-335).
T9 sequence: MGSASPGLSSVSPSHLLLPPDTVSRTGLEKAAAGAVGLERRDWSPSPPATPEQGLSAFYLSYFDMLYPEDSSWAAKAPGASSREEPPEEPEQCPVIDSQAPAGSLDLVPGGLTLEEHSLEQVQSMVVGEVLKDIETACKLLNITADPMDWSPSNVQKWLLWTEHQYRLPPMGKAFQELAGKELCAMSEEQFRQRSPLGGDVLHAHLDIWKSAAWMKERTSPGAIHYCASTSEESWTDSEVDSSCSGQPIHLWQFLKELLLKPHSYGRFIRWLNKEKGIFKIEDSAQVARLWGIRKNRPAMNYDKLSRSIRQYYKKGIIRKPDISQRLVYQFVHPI
As to conditions: protein: recombinant; tags: N-terminal GST; dsDNA, one strand shown. The essentials: as §1

The target of a further assay is T10, ETV7 (Homo sapiens, UniProt Q9Y603 1-341).
T10 sequence: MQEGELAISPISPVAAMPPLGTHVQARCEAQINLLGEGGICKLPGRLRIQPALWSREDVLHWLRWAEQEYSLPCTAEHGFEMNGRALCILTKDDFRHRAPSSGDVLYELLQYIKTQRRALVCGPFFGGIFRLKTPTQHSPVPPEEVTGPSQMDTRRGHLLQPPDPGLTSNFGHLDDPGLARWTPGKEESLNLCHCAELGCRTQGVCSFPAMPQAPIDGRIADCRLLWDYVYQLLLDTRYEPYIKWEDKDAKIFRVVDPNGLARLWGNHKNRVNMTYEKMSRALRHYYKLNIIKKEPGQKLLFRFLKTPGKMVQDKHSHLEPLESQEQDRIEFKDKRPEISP
Particulars: protein: recombinant; tags: N-terminal GST; dsDNA, one strand shown. In outline:
as §1

The next assay concerns the target T11, ELF5 (Homo sapiens, UniProt Q9UKW6-2 1-255).
T11 sequence: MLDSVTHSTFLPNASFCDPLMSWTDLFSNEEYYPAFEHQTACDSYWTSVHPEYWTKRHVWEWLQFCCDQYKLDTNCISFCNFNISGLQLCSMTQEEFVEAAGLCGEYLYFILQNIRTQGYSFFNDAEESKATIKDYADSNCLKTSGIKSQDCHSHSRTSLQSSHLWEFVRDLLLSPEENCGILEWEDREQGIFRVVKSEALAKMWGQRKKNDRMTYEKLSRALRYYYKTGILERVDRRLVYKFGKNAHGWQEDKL
As to conditions: protein: recombinant; tags: N-terminal GST; dsDNA, one strand shown. The essentials: as §1

For a further assay, the target named is T12, ETV3 (Homo sapiens, UniProt P41162-2 1-143).
T12 sequence: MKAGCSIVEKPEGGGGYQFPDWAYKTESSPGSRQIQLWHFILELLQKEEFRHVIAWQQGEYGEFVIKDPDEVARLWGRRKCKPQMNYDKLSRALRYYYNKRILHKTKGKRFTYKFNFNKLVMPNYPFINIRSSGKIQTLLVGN
Particulars: protein: recombinant; tags: N-terminal GST; dsDNA, one strand shown. The essentials:
as §1

Another assay concerns the target ETV6 (Homo sapiens, UniProt P41212 1-452). Particulars: protein: recombinant; tags: N-terminal GST; dsDNA, one strand shown. In outline: as §1

Sequence of ETV5 (P41161 whole entry): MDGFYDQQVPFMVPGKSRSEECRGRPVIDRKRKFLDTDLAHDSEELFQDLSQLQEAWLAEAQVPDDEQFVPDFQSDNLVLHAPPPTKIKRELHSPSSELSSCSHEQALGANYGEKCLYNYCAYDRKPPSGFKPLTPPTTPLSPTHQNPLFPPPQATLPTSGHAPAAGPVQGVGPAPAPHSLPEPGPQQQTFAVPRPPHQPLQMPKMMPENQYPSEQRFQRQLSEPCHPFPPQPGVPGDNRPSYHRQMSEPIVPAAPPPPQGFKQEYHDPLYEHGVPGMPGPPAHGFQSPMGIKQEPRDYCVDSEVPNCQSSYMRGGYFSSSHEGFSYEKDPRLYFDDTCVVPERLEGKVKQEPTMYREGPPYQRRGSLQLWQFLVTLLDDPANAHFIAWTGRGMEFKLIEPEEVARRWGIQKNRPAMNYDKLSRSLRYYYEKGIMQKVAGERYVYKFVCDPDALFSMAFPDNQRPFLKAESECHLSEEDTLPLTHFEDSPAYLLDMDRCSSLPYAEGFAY
Sequence of ETV1 (P50549 whole entry): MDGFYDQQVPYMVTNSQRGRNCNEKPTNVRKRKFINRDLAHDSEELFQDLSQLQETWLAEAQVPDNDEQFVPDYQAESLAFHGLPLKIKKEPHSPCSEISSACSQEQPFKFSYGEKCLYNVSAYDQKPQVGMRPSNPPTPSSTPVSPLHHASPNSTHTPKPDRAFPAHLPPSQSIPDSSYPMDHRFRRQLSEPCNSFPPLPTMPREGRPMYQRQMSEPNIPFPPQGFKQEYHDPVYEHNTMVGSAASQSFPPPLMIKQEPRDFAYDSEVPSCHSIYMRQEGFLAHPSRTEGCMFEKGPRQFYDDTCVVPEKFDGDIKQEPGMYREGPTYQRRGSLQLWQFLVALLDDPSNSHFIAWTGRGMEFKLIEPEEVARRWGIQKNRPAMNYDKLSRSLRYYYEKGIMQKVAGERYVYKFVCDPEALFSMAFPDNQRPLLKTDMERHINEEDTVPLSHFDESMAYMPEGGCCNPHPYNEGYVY
Sequence of HSF1 (Q00613 whole entry): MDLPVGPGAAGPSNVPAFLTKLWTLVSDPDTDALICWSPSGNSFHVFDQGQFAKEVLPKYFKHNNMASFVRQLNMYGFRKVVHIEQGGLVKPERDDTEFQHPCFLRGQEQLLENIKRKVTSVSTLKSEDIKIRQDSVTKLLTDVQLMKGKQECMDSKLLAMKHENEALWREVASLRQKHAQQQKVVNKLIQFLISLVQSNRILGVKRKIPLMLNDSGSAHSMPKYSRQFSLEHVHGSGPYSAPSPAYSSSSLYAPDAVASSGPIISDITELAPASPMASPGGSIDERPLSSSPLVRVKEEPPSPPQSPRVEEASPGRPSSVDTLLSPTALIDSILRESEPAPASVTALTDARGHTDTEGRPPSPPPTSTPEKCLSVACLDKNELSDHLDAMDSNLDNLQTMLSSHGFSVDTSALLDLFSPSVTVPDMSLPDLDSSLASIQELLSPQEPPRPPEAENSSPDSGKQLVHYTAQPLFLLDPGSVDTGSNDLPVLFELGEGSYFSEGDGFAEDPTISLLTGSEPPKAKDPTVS
Sequence of ETV6 (P41212 whole entry): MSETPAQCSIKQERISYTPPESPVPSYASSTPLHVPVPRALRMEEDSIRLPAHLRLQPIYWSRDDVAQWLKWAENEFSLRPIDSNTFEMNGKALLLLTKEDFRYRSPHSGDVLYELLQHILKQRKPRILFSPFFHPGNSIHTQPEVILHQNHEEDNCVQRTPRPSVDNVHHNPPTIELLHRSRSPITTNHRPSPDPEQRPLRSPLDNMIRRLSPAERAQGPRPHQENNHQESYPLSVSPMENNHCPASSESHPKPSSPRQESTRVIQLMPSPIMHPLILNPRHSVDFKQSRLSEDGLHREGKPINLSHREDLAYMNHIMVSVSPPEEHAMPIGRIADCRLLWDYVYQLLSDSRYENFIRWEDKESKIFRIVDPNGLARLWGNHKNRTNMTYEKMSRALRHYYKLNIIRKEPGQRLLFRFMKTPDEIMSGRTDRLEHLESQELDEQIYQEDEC
Sequence of CRX (O43186 whole entry): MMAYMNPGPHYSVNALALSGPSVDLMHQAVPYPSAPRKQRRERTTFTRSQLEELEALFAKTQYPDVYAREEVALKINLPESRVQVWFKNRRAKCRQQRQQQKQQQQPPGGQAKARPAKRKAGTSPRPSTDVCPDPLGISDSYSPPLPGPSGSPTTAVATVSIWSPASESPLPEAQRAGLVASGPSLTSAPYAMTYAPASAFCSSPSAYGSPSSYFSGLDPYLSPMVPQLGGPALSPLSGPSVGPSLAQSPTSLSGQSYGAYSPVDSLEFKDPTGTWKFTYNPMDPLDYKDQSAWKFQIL
Sequence of ELF4 (Q99607 whole entry): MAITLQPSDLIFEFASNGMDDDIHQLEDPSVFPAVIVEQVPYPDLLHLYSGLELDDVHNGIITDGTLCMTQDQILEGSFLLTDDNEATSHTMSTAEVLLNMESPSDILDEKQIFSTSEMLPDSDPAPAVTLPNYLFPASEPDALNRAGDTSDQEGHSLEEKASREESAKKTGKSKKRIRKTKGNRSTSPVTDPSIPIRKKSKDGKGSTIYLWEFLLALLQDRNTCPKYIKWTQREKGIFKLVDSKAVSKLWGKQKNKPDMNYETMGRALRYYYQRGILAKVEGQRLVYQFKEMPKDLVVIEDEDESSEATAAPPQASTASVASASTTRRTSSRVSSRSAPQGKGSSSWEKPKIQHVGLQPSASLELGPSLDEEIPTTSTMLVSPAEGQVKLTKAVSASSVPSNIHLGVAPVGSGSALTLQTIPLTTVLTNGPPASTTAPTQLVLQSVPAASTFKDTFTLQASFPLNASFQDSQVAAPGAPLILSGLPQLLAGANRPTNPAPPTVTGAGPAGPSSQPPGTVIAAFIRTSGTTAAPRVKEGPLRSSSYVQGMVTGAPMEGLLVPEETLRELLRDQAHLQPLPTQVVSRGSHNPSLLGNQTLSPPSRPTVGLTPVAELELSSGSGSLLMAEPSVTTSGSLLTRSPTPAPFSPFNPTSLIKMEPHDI

Consider AATTAG, for which the binding signal is 1.07 fold enrichment (6-mer frequency, TF over GST control) in the assay with FEV; 1.12 fold enrichment (6-mer frequency, TF over GST control) in the assay with ETV5; 1.39 fold enrichment (6-mer frequency, TF over GST control) in the assay with HSF1; 1.08 fold enrichment (6-mer frequency, TF over GST control) with SPIC; 1.15 fold enrichment (6-mer frequency, TF over GST control) with ELF4; 1.14 fold enrichment (6-mer frequency, TF over GST control) with ELK4. Also, the binding signal with ETV2 was 1.12 fold enrichment (6-mer frequency, TF over GST control); in the assay with ELF3, 1.13 fold enrichment (6-mer frequency, TF over GST control); in the assay with CRX, 1.69 fold enrichment (6-mer frequency, TF over GST control); with ETV1, 1.14 fold enrichment (6-mer frequency, TF over GST control); with ERF, 1.15 fold enrichment (6-mer frequency, TF over GST control); in the assay with ETV3L, 1.12 fold enrichment (6-mer frequency, TF over GST control). For the same sequence, the binding signal with ETS2 was 1.09 fold enrichment (6-mer frequency, TF over GST control); with SPDEF, 1.06 fold enrichment (6-mer frequency, TF over GST control); with ETV7, 1.25 fold enrichment (6-mer frequency, TF over GST control); with ELF5, 1.1 fold enrichment (6-mer frequency, TF over GST control); with ETV3, 1.19 fold enrichment (6-mer frequency, TF over GST control); with ETV6 it was 1.13 fold enrichment (6-mer frequency, TF over GST control).
